Among the data in PubChem BioAssay are composite z-score and z-score values, retold here.

Active and inactive are the calls of the source.

Experiment [1] in a line: small molecules captured by biotinylated probe aFSTL3 – biochemical, small-molecule microarray, fluorescence 635/667, stem cell growth factor project, primary screen (AID 1064).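 Note: measures binding of the biotinylated anti-FSTL3 antibody to printed compounds.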 Conditions: higher = more signal.
Experiment [2] in a line: binders from COS7 lysate, DM2A8 probe, primary screen, torsin A project, cell lysate, small-molecule microarray, fluorescence 635/667 (AID 1065). Conditions: higher = more signal, COS7 lysate expressing mutant human TOR1A.
Experiment [3] in a line: small molecules captured by biotinylated probe aFGF2 – biochemical, small-molecule microarray, fluorescence 635/667, stem cell growth factor project, primary screen (AID 1067).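 Note: measures binding of biotinylated aFGF2 protein to printed compounds on slides; z-score merges feature fluorescence and signal-to-noise across triplicate slides.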 Conditions: higher = more signal.
The nature of experiment [4]: small molecules captured by biotinylated probe aFGF10 – biochemical, small-molecule microarray, fluorescence 635/667, stem cell growth factor project, primary screen (AID 1071).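 Note: score merges 667 nm spot intensity and signal to noise from triplicate slides.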 To be noted: higher = more signal.
For experiment [5], the target named is Neurogenic locus notch homolog protein 2 (Homo sapiens) (UniProt Q04721). Briefly: small molecules binding Notch2 protein – biochemical, small-molecule microarray, 635 nm fluorescence, stem cell growth factors, primary screen (AID 1073). Conditions: higher = more signal.
The target of experiment [6] is Pro-neuregulin-1, membrane-bound isoform (Homo sapiens) (UniProt Q02297). Briefly: small molecules binding neuregulin-1 protein – biochemical, small-molecule microarray, fluorescence 635/667, psychiatric disease protein project, primary screen (AID 1075).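 Note: score combines 667 nm spot fluorescence with signal to noise.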 To be noted: NRG1 binding, 635 nm fluorescence, higher = more signal.
Experiment [7] has as its system Neuregulin-1 EGF-like domain. Briefly: small molecules binding NRG1 EGF domain – biochemical, small-molecule microarray, 635 nm fluorescence, primary screen (AID 1081).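 Note: binding of the protein to compounds printed on small-molecule microarray slides.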 To be noted: higher = more signal.
Experiment [8] is described as follows: FRG1 expression reporter modulators in myotubes – cell-based, C2C12 myotubes, firefly/Renilla luciferase, luminescence, FRG1 inhibition for FSHD, primary screen (AID 1084). Conditions: FRG1 promoter luciferase, higher = more signal, called active from +8 up or from −8 down.
Experiment [9] in a line: small molecules captured by biotinylated probe aFST – biochemical, small-molecule microarray, fluorescence 635/667, stem cell growth factor project, primary screen (AID 1086).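 Note: score merges 667 nm fluorescence with signal-to-noise of each printed compound spot.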 Conditions: higher = more signal.
The nature of experiment [10]: binders of probe aHhip on microarray, primary screen, stem cell growth factor project, biochemical, small-molecule microarray, fluorescence 635/667 (AID 1087).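 Note: score merges spot fluorescence at 667nm with spot signal to noise ratio.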 Conditions: higher = more signal.
The subject of experiment [11] is PRMT1 (protein arginine N-methyltransferase 1). The experiment in a line: small molecules binding arginine methyltransferase PRMT1 – biochemical, small-molecule microarray, 635 nm fluorescence, primary screen (AID 1088).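 Note: binding of Prmt1 protein to compounds spotted on small-molecule microarray slides.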 To be noted: higher = more signal.
Experiment [12] in a line: growth effects on S. cerevisiae YJM789 – YJM789 clinical isolate, OD600, 24 h, basal, primary screen (AID 1089).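 Note: growth of clinical yeast isolate S. cerevisiae YJM 789 seeded 1000 cells per well; test concentration not given here.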 Conditions: higher = more signal, called active from +8 up or from −8 down.
The nature of experiment [13]: S. pombe growth modifiers, basal conditions – strain 972, OD600, 24 h, no modulator, primary screen (AID 1090).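 Note: basal condition with compound alone and no growth modifier present; test concentration not given here.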 To be noted: S. pombe 972 growth, higher = more signal, called active from +8 up or from −8 down.
Experiment [14] in a line: budding yeast growth modifiers under rapamycin – strain BY4716, OD600, 96 h, primary screen (AID 1091). Note: test concentration not given here. Conditions: S. cerevisiae BY4716 + rapamycin, higher = more signal, called active from +8 up or from −8 down.
In experiment [15] the target is Torsin-1A-interacting protein 2 (Homo sapiens) (UniProt Q8NFQ8). The experiment in a line: small molecules binding lysate-expressed LULL1 – cell lysate, human LULL1 lysate, 635/667 nm fluorescence, primary screen (AID 1092).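 Note: probe is lysate of COS7 cells overexpressing human LULL1; score merges per-feature 667 nm fluorescence with signal-to-noise.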 To be noted: small-molecule microarray, hLULL1 lysate binding, 635 nm fluorescence; higher = more signal.
Experiment [16] is described as follows: optical density change of DRC41 E. coli – strain DRC41, OD650, 24 h, E. coli filamentation project, primary screen (AID 1093).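 Note: MC1000 strain lacking acrAB efflux and sulA so SOS filamentation is blocked; test concentration not given here.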 To be noted: E. coli DRC41 growth, higher = more signal, called active from +8 up or from −8 down.
A short description of experiment [17]: probe aLefty2 binding to arrayed compounds – biochemical, biotinylated probe, 635/667 nm fluorescence, primary screen (AID 1094).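 Note: score merges spot fluorescence near 667 nm with spot signal-to-noise ratio.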 Conditions: small-molecule microarray, higher = more signal.
Experiment [18] has as its system Noggin (protein binding on small-molecule microarray). The experiment in a line: small molecules binding Noggin protein – biochemical, 635/667 nm fluorescence, primary screen (AID 1095).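 Note: score merges 667 nm feature fluorescence with signal to noise over triplicate slides.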 Conditions: 635 nm fluorescence, higher = more signal.
Experiment [19] deals with Neurogenic locus notch homolog protein 3 (Homo sapiens) (UniProt Q9UM47). The experiment in a line: small molecules binding NOTCH3 protein – biochemical, 635/667 nm fluorescence, primary screen (AID 1096). To be noted: small-molecule microarray, 635 nm fluorescence, higher = more signal.
The nature of experiment [20]: probe aEGFR binding to arrayed compounds – biochemical, biotinylated probe, 635/667 nm fluorescence, primary screen (AID 1097).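 Note: probe is a biotinylated anti-EGFR antibody binding compounds printed on slides; score combines fluorescence near 667 nm and signal to noise of each spot.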 To be noted: small-molecule microarray, higher = more signal.

Neurogenic locus notch homolog protein 3 (Homo sapiens), sequence (Q9UM47 whole entry, looked up): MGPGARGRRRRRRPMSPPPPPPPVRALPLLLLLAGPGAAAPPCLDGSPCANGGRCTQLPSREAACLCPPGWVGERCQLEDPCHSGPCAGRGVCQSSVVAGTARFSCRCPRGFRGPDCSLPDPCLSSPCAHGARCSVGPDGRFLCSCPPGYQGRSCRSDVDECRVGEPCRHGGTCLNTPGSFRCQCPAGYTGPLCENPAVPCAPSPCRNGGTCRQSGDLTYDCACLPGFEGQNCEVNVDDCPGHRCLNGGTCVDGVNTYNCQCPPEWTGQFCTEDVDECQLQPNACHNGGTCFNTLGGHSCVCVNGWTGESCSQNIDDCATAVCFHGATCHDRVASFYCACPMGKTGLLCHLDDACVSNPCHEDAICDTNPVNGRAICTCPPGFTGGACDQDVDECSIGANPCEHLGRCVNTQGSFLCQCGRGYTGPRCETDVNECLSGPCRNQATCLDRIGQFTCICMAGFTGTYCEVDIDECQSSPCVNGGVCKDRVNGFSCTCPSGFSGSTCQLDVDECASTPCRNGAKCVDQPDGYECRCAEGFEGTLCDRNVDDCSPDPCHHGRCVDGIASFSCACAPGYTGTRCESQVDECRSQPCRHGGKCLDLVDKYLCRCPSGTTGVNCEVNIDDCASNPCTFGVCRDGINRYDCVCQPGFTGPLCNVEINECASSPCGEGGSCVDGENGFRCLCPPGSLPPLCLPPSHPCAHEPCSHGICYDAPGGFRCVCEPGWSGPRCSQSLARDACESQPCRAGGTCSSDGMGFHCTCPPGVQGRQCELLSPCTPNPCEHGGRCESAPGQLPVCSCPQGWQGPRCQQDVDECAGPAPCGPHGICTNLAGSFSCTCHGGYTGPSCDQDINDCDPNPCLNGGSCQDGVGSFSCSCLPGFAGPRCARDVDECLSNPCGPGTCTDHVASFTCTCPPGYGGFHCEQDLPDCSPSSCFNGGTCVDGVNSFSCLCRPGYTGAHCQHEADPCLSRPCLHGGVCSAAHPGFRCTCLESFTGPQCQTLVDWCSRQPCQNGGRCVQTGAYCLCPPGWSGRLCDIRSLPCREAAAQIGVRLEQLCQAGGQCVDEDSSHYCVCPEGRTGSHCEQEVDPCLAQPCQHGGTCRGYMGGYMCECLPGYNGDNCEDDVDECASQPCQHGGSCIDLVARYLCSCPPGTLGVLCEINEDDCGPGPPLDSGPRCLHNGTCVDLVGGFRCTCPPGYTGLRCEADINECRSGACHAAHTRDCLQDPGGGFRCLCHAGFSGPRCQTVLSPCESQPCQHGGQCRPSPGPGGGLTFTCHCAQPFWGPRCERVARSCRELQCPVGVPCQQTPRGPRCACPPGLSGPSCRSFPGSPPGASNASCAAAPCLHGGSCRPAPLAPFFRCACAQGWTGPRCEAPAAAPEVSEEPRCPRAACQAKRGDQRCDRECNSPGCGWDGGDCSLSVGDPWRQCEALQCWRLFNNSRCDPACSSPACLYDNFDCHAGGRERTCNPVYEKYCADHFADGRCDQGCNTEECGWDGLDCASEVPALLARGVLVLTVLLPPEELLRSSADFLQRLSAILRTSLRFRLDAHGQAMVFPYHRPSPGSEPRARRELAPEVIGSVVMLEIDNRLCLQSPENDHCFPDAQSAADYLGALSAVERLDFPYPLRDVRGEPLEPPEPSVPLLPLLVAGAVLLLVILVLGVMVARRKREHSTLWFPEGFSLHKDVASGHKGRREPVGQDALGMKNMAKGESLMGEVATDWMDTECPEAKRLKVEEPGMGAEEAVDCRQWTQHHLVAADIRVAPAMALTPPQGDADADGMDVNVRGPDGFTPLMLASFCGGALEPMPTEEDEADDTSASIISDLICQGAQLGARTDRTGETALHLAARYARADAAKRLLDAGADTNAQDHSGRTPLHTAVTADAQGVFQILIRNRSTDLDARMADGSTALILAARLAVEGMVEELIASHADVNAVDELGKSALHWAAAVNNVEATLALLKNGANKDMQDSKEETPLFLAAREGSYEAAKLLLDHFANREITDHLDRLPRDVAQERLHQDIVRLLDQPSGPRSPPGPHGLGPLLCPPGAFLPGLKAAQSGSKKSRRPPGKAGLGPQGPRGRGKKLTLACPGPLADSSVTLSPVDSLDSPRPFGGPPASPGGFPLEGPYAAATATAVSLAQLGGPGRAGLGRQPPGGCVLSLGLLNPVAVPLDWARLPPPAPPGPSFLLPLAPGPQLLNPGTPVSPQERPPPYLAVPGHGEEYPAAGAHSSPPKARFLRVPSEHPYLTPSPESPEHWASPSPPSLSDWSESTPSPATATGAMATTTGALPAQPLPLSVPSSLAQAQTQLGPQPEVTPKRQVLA
Torsin-1A-interacting protein 2 (Homo sapiens), sequence (Q8NFQ8 whole entry, looked up): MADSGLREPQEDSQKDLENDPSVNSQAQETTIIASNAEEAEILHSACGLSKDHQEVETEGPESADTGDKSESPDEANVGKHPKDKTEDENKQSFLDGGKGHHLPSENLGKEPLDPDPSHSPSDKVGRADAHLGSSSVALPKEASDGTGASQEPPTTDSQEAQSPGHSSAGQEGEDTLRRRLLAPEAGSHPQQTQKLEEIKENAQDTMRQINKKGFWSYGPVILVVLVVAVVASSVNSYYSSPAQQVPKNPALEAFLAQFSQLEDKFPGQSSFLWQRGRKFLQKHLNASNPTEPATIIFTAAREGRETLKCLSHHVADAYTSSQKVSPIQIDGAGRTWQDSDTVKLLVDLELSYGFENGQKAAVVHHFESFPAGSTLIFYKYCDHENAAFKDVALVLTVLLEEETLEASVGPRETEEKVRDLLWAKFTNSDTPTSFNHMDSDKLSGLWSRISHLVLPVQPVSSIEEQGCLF
Pro-neuregulin-1, membrane-bound isoform (Homo sapiens), sequence (Q02297 whole entry, looked up, the tested form may be a part, canonical isoform): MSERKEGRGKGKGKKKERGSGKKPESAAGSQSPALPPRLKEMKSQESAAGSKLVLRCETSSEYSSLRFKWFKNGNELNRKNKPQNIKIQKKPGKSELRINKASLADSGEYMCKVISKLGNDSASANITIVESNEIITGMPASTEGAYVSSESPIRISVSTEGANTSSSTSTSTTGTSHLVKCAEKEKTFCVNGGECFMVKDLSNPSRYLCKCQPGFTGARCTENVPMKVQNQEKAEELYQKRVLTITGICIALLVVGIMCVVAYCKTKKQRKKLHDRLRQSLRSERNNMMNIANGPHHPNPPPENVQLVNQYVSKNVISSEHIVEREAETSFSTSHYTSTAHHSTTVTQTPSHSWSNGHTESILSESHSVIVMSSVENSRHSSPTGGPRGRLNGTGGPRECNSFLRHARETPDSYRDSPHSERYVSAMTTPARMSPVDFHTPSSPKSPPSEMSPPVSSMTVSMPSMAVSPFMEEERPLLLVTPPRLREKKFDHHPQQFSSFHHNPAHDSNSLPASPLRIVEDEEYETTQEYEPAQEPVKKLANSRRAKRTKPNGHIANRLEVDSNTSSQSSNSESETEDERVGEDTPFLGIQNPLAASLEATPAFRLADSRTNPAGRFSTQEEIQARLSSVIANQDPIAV

As to `C=CC[C@@]1(C(=O)NCCCOC)N=C(c2ccc(OCCCO)cc2)O[C@@H]1c1ccccc1CN=[N+]=[N-]`, the composite z-score was 0.227 in experiment [1]; -0.448 in [2]; 0.106 in [3]; 0.744 in experiment [4]; 1.43 in [5]; 1.79 in experiment [6]. The composite z-score in experiment [7] was 1.03; in experiment [9], 1.25; in [10], -0.105; in experiment [11], 1.55; in [15] it was 2.35; in [17] it was 0.258. Further, the composite z-score in [18] was determined as 1.01; in [19], 1.12; in [20], 0.0914. For the same compound, the z-score in [8] is -1.97 (inactive); in experiment [12], -0.759 (inactive); in [13] it was -0.0094 (inactive); in [14], -0.966 (inactive); in experiment [16], 1.1 (inactive).
For the compound `COC(=O)Cn1c(C(=O)N(C)C)cc2c1C[C@H]1CN(C(=O)c3ccccc3)[C@@](Cc3ccccc3)(C(=O)OC)[C@@H]21`, the composite z-score in experiment [1] is -0.215; in [2] it was -0.365; in experiment [3] it was -0.0493; in experiment [4], 0.0707; in experiment [5] it was 1.47; in experiment [6], 1.5. Also, the composite z-score is 0.641 in experiment [7]; 0.0747 in experiment [9]; 0.12 in experiment [10]; -0.858 in experiment [11]; 1.36 in experiment [15]; 0.0022 in [17]. In addition, the values for the composite z-score in [18], in experiment [19] and in [20] were 0.449, 0.0571 and 0.25, respectively. The z-score in experiment [8] is 1.5 (inactive); in experiment [12] it was -0.561 (inactive); in experiment [13], -0.103 (inactive); in experiment [14], -0.207 (inactive); in [16], -0.537 (inactive).
Take `C=C(C(=O)CC[C@@H](OC(=O)c1ccccc1-c1ccccc1C(=O)O)c1ccc(OCCO)cc1)C(C)C`: the composite z-score in experiment [1] is -0.49; in experiment [2], 0.235; in [3] it was 0.0129; in [4] it was 1.11; in [5], 0.52; in experiment [6], 0.551. Further, the composite z-score in experiment [7] was 0.512; in experiment [9], 0.136; in experiment [10], 0.245; in experiment [11], 1.55; in [15] it was 1.25; in experiment [17], 0.0028. Besides, the composite z-score in experiment [18] was 1.35; in experiment [19], 1.15; in experiment [20] it was -0.0755. Besides, the z-score in [8] was 2.12 (inactive); in experiment [12], -0.694 (inactive); in experiment [13], -1.26 (inactive); in experiment [14], -1.3 (inactive); in [16], 0.416 (inactive).
In the case of `C=C(COC)C(=O)CC[C@H](OC(C)=O)c1ccc(CO)o1`, the composite z-score is -0.374 in experiment [1]; 0.275 in experiment [2]; -0.148 in experiment [3]; 0.265 in experiment [4]; -0.0537 in experiment [5]; 0.0866 in experiment [6]. In addition, the composite z-score is 0.0976 in experiment [7]; -0.225 in experiment [9]; -0.132 in [10]; -0.451 in experiment [11]; 2 in [15]; -0.0963 in experiment [17]. Moreover, the composite z-score was 1.31 in experiment [18], 0.651 in experiment [19] and -0.067 in experiment [20]. Besides, the z-score in experiment [8] was -0.28 (inactive); in experiment [12] it was -1.16 (inactive); in [13] it was -0.603 (inactive); in experiment [14], -1.46 (inactive); in [16] it was 1.5 (inactive).
As for `C=CCOC(=O)[C@H]1[C@@H]2C(=O)O[C@@H](c3ccccc3)[C@@H](c3ccccc3)N2[C@@H](c2ccc(OCCOC(=O)[C@@H]3C[C@@H]4C(=O)N[C@@H](Cc5ccccc5)C(=O)N4[C@@H]3c3ccc(O)cc3)cc2)[C@]12C(=O)Nc1ccc(I)cc12`, the composite z-score is 1.36 in experiment [1]; 0.0366 in experiment [2]; -0.0861 in experiment [3]; 0.449 in experiment [4]; 0.437 in experiment [5]; 0.422 in experiment [6]. Further, the composite z-score in experiment [7] is 1.08; in [9], 0.258; in experiment [10], -0.0645; in experiment [11], 1.34; in [15], 1.93; in experiment [17], -0.0666. Also, the composite z-score in experiment [18] was 1.49; in [19] it was 0.918; in experiment [20], -0.0119. In addition, the z-score is 1.3 (inactive) in [8]; 1.77 (inactive) in experiment [12]; 2.14 (inactive) in [13]; 5.89 (inactive) in [14]; 0.114 (inactive) in [16].
Turning to `CCN1C(=O)C2CC(=O)C3C(CN(S(=O)(=O)c4ccc(C)cc4)C3c3ccc(C)cc3)C2C1=O` (stereo not given), the composite z-score in [1] came to 0.584; in [2], 0.122; in [3] it was 0.0174; in experiment [4], 0.183; in experiment [5] it was 0.308; in [6], 1.61. Also, the composite z-score is 1.18 in [7]; 0.292 in experiment [9]; 0.0053 in experiment [10]; 0.751 in experiment [11]; 2.75 in experiment [15]; -0.0176 in [17]. In addition, the composite z-score is -0.841 in experiment [18], 0.627 in experiment [19] and -0.0089 in experiment [20]. In addition, the z-score in experiment [8] is -0.812 (inactive); in experiment [12], -0.01 (inactive); in [13], 0.616 (inactive); in experiment [14], 0.627 (inactive); in experiment [16], 0.398 (inactive).
For `O=C(NCC(F)(F)F)[C@@H]1c2ccccc2C(=O)N(Cc2cc(C(F)(F)F)cc(C(F)(F)F)c2)[C@H]1c1ccc(CO)cc1`, the composite z-score in experiment [1] was -0.381; in [2], -0.147; in experiment [3], -0.203; in experiment [4], -0.155; in experiment [5] it was 0.154; in [6], 1.73. Also, the composite z-score in [7] is 1.25; in [9], -0.192; in [10], -0.0296; in experiment [11], 0.648; in experiment [15], 1.04; in experiment [17], -0.217. Also, the composite z-score was 0.148 in experiment [18], -0.122 in experiment [19] and -0.219 in experiment [20]. Also, the z-score in [8] was -0.884 (inactive); in [12], 0.338 (inactive); in experiment [13], 0.459 (inactive); in experiment [14], -0.359 (inactive); in experiment [16], 0.955 (inactive).
On to `C=CC[C@]12N=C(c3ccc(OCCCO)cc3)O[C@H]1c1ccccc1N(CCC)C2=O`, for which the composite z-score in experiment [1] is 1.08; in experiment [2], 1.02; in experiment [3], 0.239; in experiment [4], 0.367; in [5] it was 0.481; in experiment [6] it was 1.56. The composite z-score is 1.35 in experiment [7]; 2 in experiment [9]; -0.0961 in experiment [10]; 1.55 in experiment [11]; 2.96 in [15]; 0.15 in experiment [17]. Also, the composite z-score in experiment [18] is 1.2; in experiment [19], 1.11; in experiment [20] it was 0.198. Also, the z-score in experiment [8] was 0.43 (inactive); in experiment [12], -1.42 (inactive); in [13], -2.04 (inactive); in experiment [14] it was -1.06 (inactive); in experiment [16], 0.544 (inactive).
Turning to `CCOC(=O)C=C1C[C@@H](c2cccc([N+](=O)[O-])c2)O[C@@H](c2cccc([N+](=O)[O-])c2)O1`, the composite z-score came to 0.654 in experiment [1]; 0.178 in experiment [2]; 0.429 in experiment [3]; 0.432 in experiment [4]; 1.59 in experiment [5]; 0.962 in [6]. Also, the composite z-score in experiment [7] is 0.896; in experiment [9] it was 1.72; in experiment [10], -0.226; in [11], 1.5; in experiment [15] it was 2.29; in experiment [17], 0.91. The results for the composite z-score in experiment [18], in experiment [19] and in [20] were 0.327, 1.12 and 0.246, respectively. For the same compound, the z-score was -2.17 (inactive) in experiment [8]; 1.07 (inactive) in experiment [12]; 1.8 (inactive) in experiment [13]; 1.79 (inactive) in experiment [14]; -0.239 (inactive) in experiment [16].
